The values that follow come from PubChem BioAssay (NCATS).

Experiment [1] deals with Metallo-beta-lactamase type 2 (Klebsiella pneumoniae) (UniProt C7C422). Put plainly: qHTS to identify inhibitors of the New Delhi Metallo-beta-lactamase (NDM): assay validation screen against the NCATS LOPAC Collection (AID 1794843).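 Also: nitrocefin turnover by NDM-1 measured as 485 nm absorbance at plateau; series mostly up to about 38 µM.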 The method, boiled down: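 Nitrocefin hydrolysis (50 uM substrate stock) by NDM-1, 2 nM final, was followed by 485 nm absorbance after compound preincubation; buffer was 50 mM HEPES pH 7.0, 1 uM ZnSO4, 0.01% Tween20.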

The target in experiment [2] is Glutathione peroxidase 1 (Homo sapiens) (UniProt P07203). The experiment can be described thus: Primary qHTS Assay for Inhibitors of Recombinant Selenoprotein Glutathione Peroxidase 1 (GPX1) (AID 1845191). Also: nearly all actives have a fitted effect of over 65% in size. A digest of the protocol: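 NADPH consumption tracked by fluorescence at 340/450 nm between t=0 and t=15 min, room temperature. Final mix: 10 nM GPX1, 100 nM glutathione reductase, 1 mM GSH, 0.5 mM NADPH, 0.5 mM cumene hydroperoxide, 0.01% BSA; 30 min compound–enzyme preincubation.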

Inconclusive results are not listed. A call without a number means that no potency is given here. The source made the active and inactive calls. Calls follow the shape of the dose curve; as a rule, active = well fitted curve in the direction sought with a large enough effect; inconclusive = small, poorly fitted or top-dose-only effect, or another doubt; inactive = no such curve, though single readings can be large; an effect the other way counts as inactive or inconclusive. Residues, ends and D or L forms follow the SMILES beside them. *: point of attachment. Cbz = O=C(OCc1ccccc1)*

Chain of Metallo-beta-lactamase type 2 (Klebsiella pneumoniae) (C7C422 whole entry, looked up): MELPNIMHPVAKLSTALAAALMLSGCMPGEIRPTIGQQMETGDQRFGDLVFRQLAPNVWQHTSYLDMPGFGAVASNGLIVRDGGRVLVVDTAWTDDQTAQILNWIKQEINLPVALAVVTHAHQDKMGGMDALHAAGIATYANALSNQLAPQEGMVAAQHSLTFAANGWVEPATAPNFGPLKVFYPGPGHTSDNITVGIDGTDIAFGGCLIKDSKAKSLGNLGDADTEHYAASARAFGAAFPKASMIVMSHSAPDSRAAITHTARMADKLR
Chain of Glutathione peroxidase 1 (Homo sapiens) (P07203 whole entry, looked up): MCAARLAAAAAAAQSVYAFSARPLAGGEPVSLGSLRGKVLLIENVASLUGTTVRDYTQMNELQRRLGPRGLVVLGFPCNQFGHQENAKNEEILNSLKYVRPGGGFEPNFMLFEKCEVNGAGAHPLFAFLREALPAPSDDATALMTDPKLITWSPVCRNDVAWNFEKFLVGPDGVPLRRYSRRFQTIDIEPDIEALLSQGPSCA

With `CN1C2CCC1CC(OC(c1ccccc1)c1ccccc1)C2` (stereo unspecified), the Potency entry in experiment [1] and in experiment [2] was “inactive” throughout.
For `CC(N)(C(=O)O)c1ccc(C(=O)O)cc1` (stereo unspecified), the Potency entry in experiment [1] and in experiment [2] was “inactive” throughout.
Take `CC(C)NCC(O)COc1ccc(CC(N)=O)cc1` (stereo unspecified): the Potency result in experiment [1] and in experiment [2] was “inactive” each time.
Regarding `Cc1cc(Cn2cnc3c2C[C@@H](C(=O)O)N(C(=O)C(c2ccccc2)c2ccccc2)C3)ccc1N`, the Potency result in experiment [1] and in experiment [2] was “inactive” throughout.
Regarding `Cc1nc(N=Nc2ccc(C(=O)O)cc2)c(COP(=O)(O)O)c(C=O)c1O`, the Potency entry in experiment [1] and in experiment [2] was “inactive” throughout.
Turning to `CC(N)(Cc1ccc(O)cc1)C(=O)O` (stereo unspecified), the Potency entry in experiment [1] and in experiment [2] was “inactive” each time.
For `C[N+](C)(C)CC=O`, the Potency result in experiment [1] and in experiment [2] was “inactive” each time.
As to `C=C1C[C@@]23CC[C@H]4[C@@](C)(CCC[C@@]4(C)C(=O)O)[C@@H]2CC[C@]1(O)C3`, the Potency entry in experiment [1] and in experiment [2] was “inactive” in each case.
For `COc1cc2c(CCNC(C)=O)c[nH]c2cc1O`, the Potency entry in experiment [1] and in experiment [2] was “inactive” each time.
`O=C(O)CCC/C=C\C[C@@H]1[C@@H](/C=C/[C@H](O)C2Cc3ccccc3C2)[C@@H](F)C[C@@H]1O`: the Potency result in experiment [1] and in experiment [2] was “inactive” each time.
On to `Nc1ncnc2c1ncn2C1CCCC1`, for which the Potency entry in experiment [1] and in experiment [2] was “inactive” in each case.
Consider `OC[C@H]1O[C@@H](n2cnc3cncnc32)[C@H](O)[C@@H]1O`, for which the Potency result in experiment [1] and in experiment [2] was “inactive” in each case.
For `O=c1cc(O)cc(/C=C/c2ccc(O)c(O)c2)o1`, the Potency result in experiment [1] and in experiment [2] was “inactive” throughout.
As to `CCCN(CCc1ccccc1)C1CCc2c(O)cccc2C1` (stereo unspecified), the Potency entry in experiment [1] and in experiment [2] was “inactive” each time.
Take `CCCCCCCCCCC/C=C\C(C)(C)/C=C\CCCC(=O)O`: the Potency result in experiment [1] and in experiment [2] was “inactive” each time.
Regarding `Cc1nc2c(OCc3ccccc3)cccn2c1CC#N`, the Potency entry in experiment [1] and in experiment [2] was “inactive” each time.
For the compound `N[C@@H](CS(=O)O)C(=O)O`, the Potency entry in experiment [1] and in experiment [2] was “inactive” throughout.
Turning to `CC(C)C[C@H](NC(=O)C1OC1C(=O)O)C(=O)NCCCCN=C(N)N` (stereo partly specified), the Potency entry in experiment [1] and in experiment [2] was “inactive” throughout.
With `CCCCCCCCCCCCCCCCCCOC[C@H](COP(=O)([O-])OCC[N+](C)(C)C)OC`, the Potency result in experiment [1] and in experiment [2] was “inactive” in each case.
On to `OCC1NCC(O)C(O)C1O` (stereo unspecified), for which the Potency entry in experiment [1] and in experiment [2] was “inactive” throughout.
On to `NC(=O)CC[C@H](N)C(=O)O`, for which the Potency result in experiment [1] and in experiment [2] was “inactive” throughout.
In the case of `NC(N)=NC(N)=Nc1ccccc1`, the Potency entry in experiment [1] and in experiment [2] was “inactive” each time.
`O=C(O)/C(=C/c1c(C(=O)O)[nH]c2cc(Cl)cc(Cl)c12)c1ccccc1`: the Potency entry in experiment [1] and in experiment [2] was “inactive” throughout.
Regarding `CC(C)Cn1c(=O)n(C)c(=O)c2[nH]cnc21`, the Potency entry in experiment [1] and in experiment [2] was “inactive” throughout.
As for `NC1(C(=O)O)CC1`, the Potency result in experiment [1] and in experiment [2] was “inactive” each time.
Regarding `O=[N+]([O-])c1cccc2c(Br)[nH]nc12`, the Potency entry in experiment [1] and in experiment [2] was “inactive” each time.
Regarding `O=c1[nH]c2ccccc2c2ccccc12`, the Potency result in experiment [1] and in experiment [2] was “inactive” each time.
Consider `COC(=O)C(N)Cc1ccc(Cl)cc1` (stereo unspecified), for which the Potency entry in experiment [1] and in experiment [2] was “inactive” in each case.
`CC(=O)NNC(=O)N1Cc2ccccc2Oc2ccc(Cl)cc21`: the Potency result in experiment [1] and in experiment [2] was “inactive” each time.
For the compound `COC(=O)C(C)(N)Cc1ccc(O)cc1` (stereo unspecified), the Potency result in experiment [1] and in experiment [2] was “inactive” throughout.
Regarding `Cn1c(=O)c2[nH]c(C3CCCC3)nc2n(C)c1=O`, the Potency result in experiment [1] and in experiment [2] was “inactive” each time.
Turning to `OC1(c2ccc(Cl)cc2)CCN(Cc2c[nH]c3ccccc23)CC1`, the Potency result in experiment [1] and in experiment [2] was “inactive” throughout.
As for `C[C@H]1CC2C3CCC4=CC(=O)C=C[C@]4(C)[C@@]3(Cl)[C@@H](O)C[C@]2(C)[C@@]1(O)C(=O)CO` (stereo partly specified), the Potency entry in experiment [1] and in experiment [2] was “inactive” throughout.
`O=c1[nH]c2cc(Cl)ccc2c(O)c1-c1ccc(Oc2ccccc2)cc1`: the Potency result in experiment [1] and in experiment [2] was “inactive” each time.
For `CC[C@H](NC(=O)c1c(C)c(-c2ccccc2)nc2ccccc12)c1ccccc1`, the Potency result in experiment [1] and in experiment [2] was “inactive” each time.
In the case of `c1ccc2nc(C3=NCCN3)ccc2c1`, the Potency result in experiment [1] and in experiment [2] was “inactive” throughout.
Consider `OC[C@H]1NC[C@@H](O)[C@@H]1O`, for which the Potency entry in experiment [1] and in experiment [2] was “inactive” in each case.
On to `COc1ccccc1N1CCN(CCCCN2C(=O)c3ccccc3C2=O)CC1`, for which the Potency entry in experiment [1] and in experiment [2] was “inactive” in each case.
As to `CC(=O)O[C@H]1Cc2ccccc2N(C(N)=O)c2ccccc21`, the Potency entry in experiment [1] and in experiment [2] was “inactive” throughout.
As to `[N-]=[N+]=Nc1ccc(C(=O)CSC[C@H](NC(=O)CC[C@H](N)C(=O)O)C(=O)NCC(=O)O)cc1`, the Potency result in experiment [1] and in experiment [2] was “inactive” each time.
Take `CC(=O)NCCc1c[nH]c2ccc(O)cc12`: the Potency entry in experiment [1] and in experiment [2] was “inactive” in each case.
Regarding `O=C(O)c1cc2cc(F)ccc2[nH]1`, the Potency result in experiment [1] and in experiment [2] was “inactive” in each case.
On to `CCCn1c(=O)c2[nH]c(C3CCCC3)nc2n(CCC)c1=O`, for which the Potency result in experiment [1] and in experiment [2] was “inactive” each time.
In the case of `CSC(N)=NCCC[C@H](N)C(=O)O`, the Potency entry in experiment [1] and in experiment [2] was “inactive” throughout.
As for `NC1(C(=O)O)CCc2cc(C(=O)O)ccc21` (stereo unspecified), the Potency entry in experiment [1] and in experiment [2] was “inactive” throughout.
Turning to `CCCn1c(=O)c2c(ncn2C)n(CCC)c1=O`, the Potency result in experiment [1] and in experiment [2] was “inactive” in each case.
Regarding `CCCCCCN(CCCCCC)C(=O)Cc1c(-c2ccc(F)cc2)[nH]c2ccccc12`, the Potency entry in experiment [1] and in experiment [2] was “inactive” each time.
In the case of `CCCCCCCCCC(=O)NC(CN1CCOCC1)[C@H](O)c1ccccc1` (stereo partly specified), the Potency result in experiment [1] and in experiment [2] was “inactive” in each case.
With `C=CCn1c(=O)c2c(nc(-c3ccc(S(=O)(=O)O)cc3)n2C)n(C)c1=O`, the Potency result in experiment [1] and in experiment [2] was “inactive” each time.
On to `CC(C)[C@H](NC(=O)OCc1ccccc1)C(=O)N[C@H](C=O)Cc1ccccc1` (Cbz-Val-Phe-aldehyde), for which the Potency result in experiment [1] and in experiment [2] was “inactive” in each case.
For `CC(C)(C)c1ccc(/C=C/C(=O)Nc2ccc3c(c2)OCCO3)cc1`, the Potency result in experiment [1] and in experiment [2] was “inactive” throughout.
Take `CC1C(=O)N(C)C(=O)c2nc[nH]c21` (stereo unspecified): the Potency result in experiment [1] and in experiment [2] was “inactive” throughout.
With `NC(N)=[N+]1CCc2ccccc2C1`, the Potency entry in experiment [1] and in experiment [2] was “inactive” each time.
In the case of `C#CCn1c(=O)c2c(ncn2C)n(C)c1=O`, the Potency entry in experiment [1] and in experiment [2] was “inactive” in each case.
For the compound `O=C(O)c1ccccc1Nc1cccc(OCc2ccc3ccccc3n2)c1`, the Potency result in experiment [1] and in experiment [2] was “inactive” in each case.
For `S=C(S)N1CCCC1`, the Potency result in experiment [1] and in experiment [2] was “inactive” in each case.
As to `Cc1cccc(C)c1OCC(N)C(C)C` (stereo unspecified), the Potency entry in experiment [1] and in experiment [2] was “inactive” each time.
For `N[C@@H](Cc1ccc(F)cc1)C(=O)O`, the Potency result in experiment [1] and in experiment [2] was “inactive” each time.
Consider `COC1(C2=NCCN2)COc2ccccc2O1` (stereo unspecified), for which the Potency result in experiment [1] and in experiment [2] was “inactive” each time.
Turning to `CCCCCC(O)CCCC(=O)O` (stereo unspecified), the Potency result in experiment [1] and in experiment [2] was “inactive” in each case.
On to `CCCCCCCCCCCCCCC[C@H](O)[C@H](N)CO`, for which the Potency result in experiment [1] and in experiment [2] was “inactive” each time.
Take `CC1CCN(CC[C@H]2CCCN2S(=O)(=O)c2cccc(O)c2)CC1`: the Potency entry in experiment [1] and in experiment [2] was “inactive” in each case.
Regarding `OC[C@H]1O[C@H](n2cnc3c(N[C@H]4CCC[C@@H]4O)ncnc32)[C@H](O)[C@@H]1O`, the Potency entry in experiment [1] and in experiment [2] was “inactive” each time.
Turning to `CC(C)[C@@H]1CC[C@@H](C)C[C@@H]1P(=O)(c1ccccc1)c1ccccc1`, the Potency entry in experiment [1] and in experiment [2] was “inactive” in each case.
On to `CC(C)NC[C@H](O)COc1ccc(CC(N)=O)cc1`, for which the Potency result in experiment [1] and in experiment [2] was “inactive” throughout.
`O=S(=O)(c1cccc2c(Cl)cccc12)N1CCCNCC1`: the Potency result in experiment [1] and in experiment [2] was “inactive” each time.
Take `c1ccc(C2CN3CCSC3=N2)cc1` (stereo unspecified): the Potency result in experiment [1] and in experiment [2] was “inactive” throughout.
`O=C(O)C1=CCCNC1`: the Potency result in experiment [1] and in experiment [2] was “inactive” throughout.
